The supplement of paper PMC3334620
Whole data set: some 33,000 sequences, median “E-score (-0.5 to 0.5)” near -0.016, cut for the highest 2% near 0.31. The entries come from a sample that favours the highest values as a whole.

The sequences below were run against Cst6 (UniProt P40535) (assay: PBM E-score (8-mer binding enrichment) (E-score (-0.5 to 0.5)); higher = stronger / more preferred TF binding). Conditions: protein concentration: 200 nM; construct: GST-DNA-binding domain.
Procedure: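 Universal 'all 10-mer' protein binding microarrays (Agilent AMADID 015681) probed with GST-tagged S. cerevisiae TFs (full-length or DBD) made by in vitro transcription/translation (PURExpress), about 100-200 nM. Bound TF was detected with fluorescent anti-GST. Each ungapped 8-mer (which stands for itself and its reverse complement) is scored by the PBM enrichment score (E-score), a modified Wilcoxon-Mann-Whitney statistic from -0.5 to +0.5, computed with the Universal PBM Analysis Suite. Scale: above 0.35 generally sequence-specific binding.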

UniProt P40535, sequence (P40535 whole entry, the tested form may be a part): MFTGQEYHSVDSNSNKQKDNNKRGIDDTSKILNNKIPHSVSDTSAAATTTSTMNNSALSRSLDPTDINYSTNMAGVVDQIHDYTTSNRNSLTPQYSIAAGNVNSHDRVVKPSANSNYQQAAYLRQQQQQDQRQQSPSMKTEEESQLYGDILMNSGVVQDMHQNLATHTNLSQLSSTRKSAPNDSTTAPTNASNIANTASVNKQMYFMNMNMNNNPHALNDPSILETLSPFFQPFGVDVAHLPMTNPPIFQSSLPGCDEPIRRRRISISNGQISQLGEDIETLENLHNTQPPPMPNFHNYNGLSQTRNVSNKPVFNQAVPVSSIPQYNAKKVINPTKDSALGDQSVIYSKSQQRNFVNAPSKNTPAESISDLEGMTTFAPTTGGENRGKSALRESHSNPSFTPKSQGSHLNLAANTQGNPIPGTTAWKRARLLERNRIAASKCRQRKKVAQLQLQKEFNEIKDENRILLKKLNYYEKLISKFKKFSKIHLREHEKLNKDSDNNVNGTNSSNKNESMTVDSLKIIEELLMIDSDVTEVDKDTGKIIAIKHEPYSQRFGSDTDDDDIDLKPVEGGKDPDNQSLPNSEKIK

Sequence | PBM E-score
AGGCAAAT | 0.164
TTACGTAA | 0.493
ACAAAAGT | 0.164
CACTGACC | -0.133
ATGCATCG | -0.00649
CATACGCC | 0.156
AAGTCACT | 0.141
GACGTCAA | 0.479
AGATGACG | 0.473
ATAATGAT | 0.334
ACCTTTGA | -0.156
CGTCTCGA | 0.143
CGATACTA | 0.1
TACCTACA | 0.0531
TGTAATAA | 0.329
GAGATGCA | -0.071
GACGCGGC | 0.318
ACAAAAAT | 0.279
CGGATAAG | -0.118
AATTAATC | 0.197
CTGATGTA | 0.326
GAATGTCA | 0.206
ATGACGTG | 0.491
AATGATAA | 0.347
CTAATCAA | 0.205

Sequence | PBM E-score
CCGTCAAC | 0.0147
AGGGCACC | -0.282
ATGTCATG | 0.425
CTTACGAA | 0.119
GTCACTCA | 0.315
GCGATGCA | -0.255
ACGCGCGC | 0.175
TTATATAA | 0.24
ACACGGCT | 0.266
ACGCTATC | 0.093
CGTACGTA | 0.306
TCACGGCA | 0.224
ATAGCCAA | 0.0258
ACACGTCG | -0.0793
ATTCCAAA | 0.118
GTGTAATA | 0.214
GACGAGAA | 0.242
ACAACCAC | 0.133
ACGAGGAT | -0.0239
CCTCCCTC | -0.162
TAATGAGA | 0.0949
AGCCTGAA | -0.0532
AGCCAGTC | -0.244
TCGGACAA | 0.0914
GTCATCGA | 0.348

Sequence | PBM E-score
CACATCAA | 0.162
ATCGTCAT | 0.448
CCGTAAAA | 0.0767
CCAGGCTC | -0.28
TGCGTAAA | 0.218
CATGACTC | 0.0297
CAGTCGCG | -0.25
ATGTAAGA | 0.339
CTTCGTCA | 0.336
CAGGTTAG | -0.116
ATTACATA | 0.396
ATGAGACG | -0.0685
CTGCGCTC | -0.292
CGACACAC | 0.0466
CACGTCTA | -0.0114
ACGTAACG | 0.39
CTGTAATA | 0.108
GGACGTCA | 0.468
AAATAATA | 0.287
CTCATTTA | 0.141
AAACTCAC | 0.0463
ATTTTACC | 0.264
ATGGCCCA | -0.0308
CCAAGCCG | -0.182
TATATACA | 0.161

Sequence | PBM E-score
CCAGACCG | -0.0843
ATAATCAT | 0.344
TGATGTAA | 0.488
CCGAGTTC | -0.063
TAACCTAA | 0.158
CCCGTCAC | 0.2
CTGTCACC | 0.0496
CCATTGCA | 0.024
TCGCGCGA | 0.169
AATTATGT | 0.304
CTGAGAGC | -0.0922
GTGTCACA | 0.229
CATGATGA | 0.342
CCGTAACC | -0.0836
CGTCACAG | 0.424
GCTTCCTA | -0.0171
GGACATCA | 0.188
GCGCGTTA | 0.0245
ACATGACA | 0.274
ATATATAA | 0.324
AGGCGACT | -0.103
CGGACGTC | 0.252
GCGATTAC | 0.184
CGGAGAAA | -0.0341
ATCATCAG | 0.259

Sequence | PBM E-score
ACTATCCG | 0.0433
GCCGATAC | -0.136
CTACCACA | -0.155
ACGGTGAC | 0.307
AATTAATA | 0.39
AATGTAAG | 0.192
AAGACATA | 0.0804
ATTATGTG | 0.228
CATGACAG | 0.118
AATATATT | 0.355
CCCAGGAA | -0.176
GTATGACA | 0.323
TTAAATAA | 0.18
CTACGTCC | -0.0878
ACAGAGAT | 0.178
AAGTACCC | -0.275
AGACGTAT | 0.144
CGCGTCAG | 0.0126
CTAGTGAC | 0.234
CTAACGTA | 0.281
TGAGATCA | 0.344
CTGACGAC | 0.216
CTATCATA | 0.14
CACGTAAG | 0.292
AAGATTAC | 0.127

Sequence | PBM E-score
CAGACGCA | -0.0613
CTATATAC | 0.338
CCTTGGCA | -0.209
GGACGGGA | -0.285
CTTAATAA | 0.155
TCAGGAAA | 0.053
ACGCTCAT | 0.114
CGCATACC | 0.117
CCTAAGCA | -0.0807
CACCAAAC | 0.17
AACGTTAC | 0.137
GCGAAAAA | 0.197
ATGACATG | 0.351
AGCGCGTA | 0.177
TCTTGACA | 0.053
ATTATGAG | 0.22
GAGTATGA | 0.169
AGACATGG | -0.0372
TAAATTAA | 0.127
TCATTAAA | 0.352
ATTAGGTA | 0.261
GACGAAAA | 0.329
CAAGTCTC | -0.247
AATTACCC | 0.0706
GCAATTTA | 0.151

Sequence | PBM E-score
CGTACGGA | 0.168
TGGATCAA | 0.125
ACGAAACT | 0.0946
CAAGGCTC | -0.227
AAGACGTA | 0.215
TGTCACAA | 0.254
CCGTCACG | 0.176
AAATAAAG | 0.104
AATACGAC | 0.0982
CATCACCA | 0.372
AAACAGGA | 0.0722
TGACAAAA | 0.337
CGGCCGCC | -0.0119
CAACAGCC | 0.153
AAATAATC | 0.178
GAGAGAGC | -0.197
CGATGTCA | 0.319
TTCACAAA | 0.0753
ATACGTTC | 0.0426
CTATGACA | 0.264
CAAGAACA | 0.053
CTGATGGA | -0.0729
GTCACCAA | 0.315
